The whole screen tested about 48,000 compounds, of which about 13,000 (27%) showed an effect of 50% or more. The list shows a part of the results.
These compounds were tested on Wolbachia pipientis (assay: Anti-Wolbachia Cell-Based Screen). Settings: 5 µM.
Format: functional
Design: scale not given: in the data most compounds retested in dose-response had high values

SMILES	Percent Effect [%]
CC1CN(CC(=O)Nc2ccncc2)CCN1c1nccs1 (configuration not stated)	150.9
O=S(=O)(C1CC1)N1CCn2c(Cn3cccn3)cnc2C1	7.108
CC1=C[C@@H](CN2CCCC2)[C@H](C(C)C)C[C@H]1Cc1nnc(C)o1	-4.134
COCCCN1CCCC2(CCN(S(=O)(=O)c3cccnc3)C2)C1=O (configuration not stated)	-3.769
O=C(CC1CCc2ccccc21)NC1(C(=O)O)CCOCC1 (configuration not stated)	-1.321
O=C(NCC1=CCCCC1)C(c1cccnc1)N1CCOCC1 (configuration not stated)	-8.257
CC(C)c1nc(C2CCCN2CCc2ccccn2)no1 (configuration not stated)	92.65
CN1CCN(Cc2cn3c(n2)CN(C(=O)N2CCOCC2)CC3)CC1.O=C(O)C(F)(F)F.O=C(O)C(F)(F)F	-14.48
OC1CCN(CCNc2ncc3c(n2)CCN3c2ccccc2)CC1	0.6072
CCO[C@H]1CO[C@@]2(CCCN(Cc3scnc3C)C2)C1.O=C(O)C(F)(F)F	114.2
Cc1ncsc1C(=O)N1CCCN(Cc2cscn2)CC1	-2.478
O=C(c1csc(-c2cccs2)n1)N1CCCC1Cn1cccn1 (configuration not stated)	4.192
Cc1cccn2c(=O)cc(CN3CCCCC3Cn3cncn3)nc12 (configuration not stated)	-0.6189
Cn1ccc(C(=O)N2CCN(c3ncccn3)CC2)cc1=O	-7.771
COC(=O)C(C)NC(=O)CSCc1nc(O)c2cc(C(C)C)sc2n1 (configuration not stated)	3.354
CN1C[C@@H](N)C[C@H]1c1nc(-c2ccc3c(c2)OCO3)no1	-7.718
CCn1cc(CN2CCC(N3CCC(O)CC3)CC2)cc1C#N	0
N#CC1C(=O)Nc2c(cnn2C2CCCC2)C12CCCC2 (configuration not stated)	15.25
Cc1ccc(CNCCN2CCOCC2)o1	131.7
O=C(O)C(F)(F)F.O=C(O)C(F)(F)F.O=c1ccc2c(n1Cc1cccnc1)CCN(Cc1ccoc1)CC2	110
COCC(=O)Nc1ccc(C)cc1-c1nc(C2CC2)no1	104.3
O=C(C[C@H]1[C@H]2CN(C(=O)c3cccnc3)C[C@@H]12)Nc1cccnc1	-0.113

SMILES	Percent Effect [%]
Cc1nonc1CN1CC[C@@](O)(C2CCC2)[C@H](C)C1	2.704
CCc1nc(C)sc1CNC1CCN(Cc2ccccc2)C1 (configuration not stated)	-80.76
CC(=O)Nc1cc(F)c(S(=O)(=O)N(C)CC2CCC2)c(F)c1	32.27
O=C(O)C(F)(F)F.O=C1NC2(CCN(CCO)CC2)CC1c1ccccc1 (configuration not stated)	-11.42
CC(C)n1nc2c(cc1=O)CN(CC(=O)N(C)c1nccs1)CC2	-24.74
CCc1c(C)nn(CCNC(=O)c2csc(C)n2)c1C	-30.9
COc1c(C2CCCN2C(=O)c2cscn2)c(C)nn1C (configuration not stated)	88.43
COCc1noc(-c2nn(-c3ccccc3F)c3c2CCC3)n1	-4.596
CN(C)C(=O)C1CCCN(C(=O)c2ccccc2-n2cc(CN)cn2)C1 (configuration not stated)	125.8
Cc1nn(C)c(C)c1C1CCCN1Cc1nc(C)c2ccccc2n1 (configuration not stated)	40.75
Nc1cnc(-c2cccc3ccnn23)cn1	-6.103
CCN(Cc1ccc2c(c1)OCCO2)C(=O)NCc1cc[nH]n1	-1.226
O=C(NCCSC1CCCC1)c1cnccn1	5.351
O=C(NCc1cccnc1)C1CN(c2cnc3ccccc3n2)CCN1 (configuration not stated)	-3.228
COc1ccc(C(C)NS(=O)(=O)c2ccc3c(c2)CCC(=O)N3)cc1F (configuration not stated)	13.2
O=C(Cn1cncn1)NCC1CCN(Cc2ccccc2Cl)CC1	-9.372
CCCc1ccc(CN2CCN(C(=O)CC(C)C)[C@@H]3CS(=O)(=O)C[C@@H]32)o1	-2.422
Cc1cc(CCC(=O)N2CCC(O)CC2)ccc1Br	-5.317
Cc1nnc(CN2CCCC2c2ccc(Cl)c(Cl)c2)o1 (configuration not stated)	-0.8555
CC1(c2ccccc2)CCC(=O)N(CCN2CCOC2=O)C1 (configuration not stated)	-0.3831
Cc1nc(CN2CCN(C(=O)c3scnc3C)CC2)cs1	142.4
CC(C)(C)c1cc(CN2CCOC(CCc3ccccc3)C2)n[nH]1 (configuration not stated)	14.18

SMILES	Percent Effect [%]
CN(Cc1cccnc1)CC1CNCc2nccn2C1 (configuration not stated)	-0.6774
CC(=O)c1cccc(NC(=O)N2CCCCC2CN2CCCC2=O)c1 (configuration not stated)	-4.61
Cc1ccnc(N2CCCC(c3noc(C(C)C)n3)C2)n1 (configuration not stated)	19.69
CC(C)N(C)[C@@H]1CCN(S(C)(=O)=O)[C@H]1Cc1ccccc1	103.5
CC(O)CN1CCN(C(=O)c2cnc(OC(C)C)c(Cl)c2)CC1 (configuration not stated)	-53.57
Cc1ccc(CN(C)C(=O)CN2CCCC(Cn3cncn3)C2)o1 (configuration not stated)	96.55
CC(C)c1ncc(S(C)(=O)=O)c(C2CCCNC2)n1 (configuration not stated)	16.25
CCn1cnnc1C1CCN(C(=O)c2ccc(OC(C)C)nc2)CC1	106.8
Cl.Cl.c1cnc(NCc2cncc3c2CCN(Cc2ccsc2)C3)nc1	10.62
O=C(NCc1ccco1)Nc1cccc(S(=O)(=O)C(F)F)c1	12.8
CO[C@H]1CCN(c2ccc(C)nn2)[C@H]1Cc1cnn(C)c1	-0.6949
COCCN1CCC(NC(=O)NCC2(c3cccc(F)c3)CC2)C1 (configuration not stated)	7.702
Cc1ccc(CNC(=O)CN2C=Nc3ccccc3S2(=O)=O)s1	1.242
Cc1nc(CN2CCCN(Cc3nc4c(F)cccc4[nH]3)CC2)no1	93.2
CC(NC(=O)c1coc(COc2cccc(F)c2)n1)c1nnc(N)s1 (configuration not stated)	-13.23
Cc1cc(NC2CCN(CC3CCCO3)CC2)n2nc(C)c(C)c2n1 (configuration not stated)	11.1
CN(CCc1cn[nH]c1)C(=O)C(c1ccc(F)cc1)N(C)C (configuration not stated)	-6.005
c1ccc(-n2ccnc2)c(CNCC2CNc3ccnn3C2)c1 (configuration not stated)	-6.615
CCC1CCCCN1C(=O)Cn1nc(-c2cc(C)oc2C)cc(N)c1=O (configuration not stated)	172.7
Cc1nc(CC2CCCN(Cc3nc4ccccc4c(=O)[nH]3)C2)no1 (configuration not stated)	-3.308
O=C(O)C(F)(F)F.O=C1CC2(CCN(CC3CC3)C2)CN1c1cccc(F)c1 (configuration not stated)	-1.195
O=C(c1cnccn1)N1CCN2C[C@H](OCc3ccccn3)C[C@H]2C1	1.808

SMILES	Percent Effect [%]
CCC1c2ccsc2CCN1C(=O)NCCNc1ncccn1 (configuration not stated)	9.072
COC(=O)c1cccn1C1CCN(Cc2nc3ccccc3o2)CC1	118.1
O=C([C@H]1COC[C@H]2CN(CC3CCC3)C[C@H]21)N1CCOCC1	-17.46
CSc1ncc(C(=O)N2CCN(c3ccccc3C)CC2C)cn1 (configuration not stated)	-7.257
CCn1ccnc1CN1CCCC(CO)(Cc2cccc(OC)c2)C1 (configuration not stated)	5.509
Cc1ncsc1-c1nnc(C2CCN(Cc3cccc(F)c3F)CC2)o1	117.8
Cc1cc(CN(C)C2CCCN(Cc3noc(C4CC4)n3)C2)no1 (configuration not stated)	1.987
COCC1CN(C(=O)C2=CCCCC2)Cc2cnn(CC3CC3)c21 (configuration not stated)	3.854
CNC(=O)CN1CCO[C@H]2CN(C(=O)C3CC3)C[C@H]21.O=C(O)C(F)(F)F	8.052
COc1cccc(S(=O)(=O)CCNC(C)Cn2cccn2)c1 (configuration not stated)	-1.101
CC(C)CCc1cc(C(=O)O)nc2[nH]c(=O)[nH]c(=O)c12	107.7
CCOCCCn1c(NC(=O)c2cc(C)no2)nc2ccccc21	106.1
CCn1ncc2c1C(COCC1CC1)CN(C(=O)c1cccs1)C2 (configuration not stated)	2.096
CCCc1noc(CCCC(=O)N2CCCC(n3ccnc3C)C2)n1 (configuration not stated)	-4.622
O=C1CC(CNc2cncc(Br)c2)c2ccccc2N1 (configuration not stated)	11.7
COc1nc2c(cc1C(=O)NCc1noc(Cc3cccs3)n1)CCC2	-29.09
O=C(NCC1CC2(CO1)CN(c1nncs1)C2)C1CCC1 (configuration not stated)	113.3
CC(C)N(C)[C@@H]1CCN(C(=O)[C@H]2CCCO2)[C@H]1Cc1cnn(C)c1	-7.042
C[C@@H]1CN(C(=O)Cn2ccc3ncccc3c2=O)C[C@H](C)O1	-28.32
O=C(NCCn1nc(-n2cncn2)ccc1=O)c1ccccc1Br	41.16
Cc1n[nH]c(C2CN(CC(=O)NCc3ccco3)CCO2)n1 (configuration not stated)	14.88
CC(C)(N)c1cn(C2CCN(C(=O)CCC3CCCCC3)CC2)nn1	-21.08

SMILES	Percent Effect [%]
CC(C)c1nncn1CCNC(=O)c1c(O)cc(F)cc1F	158.6
Cc1nnc(C2Cc3ccccc3CN2Cc2c(C)noc2C)o1 (configuration not stated)	100.9
CC(C)(C)c1cc(C[C@H]2CNCC[C@H]2CC(=O)Nc2ccccc2)no1	-4.037
COc1cc(CNc2ccc(Cl)cc2)ccc1OCC(=O)O	106
CN(CCCn1cnc2c(N)ncnc21)Cc1ccccc1	86.6
CCc1nc(C2CCCN2C(=O)Cc2cccs2)no1 (configuration not stated)	95.79
O=C(NCc1cn2c(n1)CN(CC1CCOCC1)CC2)C1CCC1.O=C(O)C(F)(F)F	-3.322
CN(C)Cc1ccccc1NC(=O)c1ccc(C#N)cc1	4.666
COCCOc1cc(C(=O)N2CC(C)c3ccccc32)ccn1 (configuration not stated)	-1.249
O=C1C(NCc2nnc3n2CCCC3)CCN1CC(F)(F)F (configuration not stated)	-0.8085
COc1c(CNC2CCCc3ccccc32)c(C)nn1C (configuration not stated)	-3.62
CN1CC(C(=O)NCc2ccc(OCc3cccnc3)cc2)CC1=O (configuration not stated)	-2.56
O=C(O)CCC(=O)N1CCC(c2noc3cc(F)ccc23)CC1	117.2
Cc1noc(C)c1C(=O)Nc1ccc2ncn(CC(C)C)c(=O)c2c1	120.5
C[C@@H](NC(=O)c1cnccn1)c1c(-c2ccc(Cl)cc2)noc1C(=O)O.Cl	-1.348
Fc1ccc(CN2CCC3(CC2)CC(c2cccnc2)CO3)cc1.O=C(O)C(F)(F)F.O=C(O)C(F)(F)F (configuration not stated)	97.05
CSCC(=O)N1CCOC(c2nc(C(C)C)n[nH]2)C1 (configuration not stated)	117.1
CC(C)c1nn(C)c(N(C)C)c1CNCCC(=O)NC1CCCC1	-3.602
CN(CC(=O)N1CCCC1c1cnn(C)c1)c1ccc(Cl)cn1 (configuration not stated)	7.888

Source: ChEMBL document CHEMBL3988442, “University of Dundee, Small-Polar-MMV Screening Library” (2021)
